# Experimental data: the supplement of paper PMC12282887
# ± gives the standard deviation of the averaged measurements.
# Columns and labels:
# Test in all cases: promoter activity interaction Z-score (Lux/OD deviation from empty-vector control); higher = stronger promoter induction by the compound
# [1] = system: E. coli BW25113 micFp lux reporter; conditions: 94.8 µg/ml
# How it was run: (§1)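 Low-copy luxCDABE promoter reporters were carried by E. coli BW25113, either wild type or lacking one of three genes, grown in 40 µl LB Lennox in 384-well plates at 37°C. Each compound was run at four 1:2 dilutions in biological duplicates, with OD600 and luminescence read every 30 min for 12 h. Integration used 0–8 h for wild type and 1–9 h for deletion strains, and wells under 10% of the median growth value were removed. Luminescence normalised to growth was fitted against a control, and the Z-transformed residual is the score.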
# [2] = system: E. coli BW25113 ompFp lux reporter
# How it was run: as §1
# [3] = system: E. coli BW25113 robp lux reporter
# How it was run: as §1
# [4] = system: E. coli BW25113 soxSp lux reporter
# How it was run: as §1
# [5] = system: E. coli BW25113 tolCp lux reporter
# How it was run: as §1
# [6] = 11.9 µg/ml, genetic background: wild type
# [7] = 11.9 µg/ml, genetic background: ΔmarA
# [8] = 11.9 µg/ml, genetic background: Δrob
# [9] = 11.9 µg/ml, genetic background: ΔsoxS
# [10] = 23.7 µg/ml, genetic background: wild type
# [11] = 23.7 µg/ml, genetic background: ΔmarA
# [12] = 23.7 µg/ml, genetic background: Δrob
# [13] = 23.7 µg/ml, genetic background: ΔsoxS
# [14] = 47.4 µg/ml, genetic background: wild type
# [15] = 47.4 µg/ml, genetic background: ΔmarA
# [16] = 47.4 µg/ml, genetic background: Δrob
# [17] = 47.4 µg/ml, genetic background: ΔsoxS
# [18] = 94.8 µg/ml, genetic background: wild type
# [19] = 94.8 µg/ml, genetic background: ΔmarA
# [20] = 94.8 µg/ml, genetic background: Δrob
# [21] = 94.8 µg/ml, genetic background: ΔsoxS
structure (smiles),measurement,setting,value
NCCc1ccc(O)c(O)c1 [Dopamine],promoter activity interaction Z-score,[1]; genetic background: Δrob,-0.149 ± 0.093
same,promoter activity interaction Z-score,[1]; genetic background: ΔsoxS,-0.745 ± 0.067
same,promoter activity interaction Z-score,[2]; [6],0.401 ± 0.57
same,promoter activity interaction Z-score,[2]; [7],-0.363 ± 0.16
same,promoter activity interaction Z-score,[2]; [8],-0.182 ± 0.48
same,promoter activity interaction Z-score,[2]; [9],-0.36 ± 0.38
same,promoter activity interaction Z-score,[2]; [10],-0.18 ± 0.33
same,promoter activity interaction Z-score,[2]; [11],0.285 ± 0.88
same,promoter activity interaction Z-score,[2]; [12],-0.131 ± 0.68
same,promoter activity interaction Z-score,[2]; [13],-0.722 ± 0.37
same,promoter activity interaction Z-score,[2]; [14],0.112 ± 0.24
same,promoter activity interaction Z-score,[2]; [15],-0.55 ± 0.36
same,promoter activity interaction Z-score,[2]; [16],-0.52 ± 0.2
same,promoter activity interaction Z-score,[2]; [17],-0.843 ± 0.13
same,promoter activity interaction Z-score,[2]; [18],-0.811 ± 0.18
same,promoter activity interaction Z-score,[2]; [19],-0.358 ± 0.12
same,promoter activity interaction Z-score,[2]; [20],-0.473 ± 0.64
same,promoter activity interaction Z-score,[2]; [21],-1.22 ± 0.11
same,promoter activity interaction Z-score,[3]; [6],0.58 ± 0.43
same,promoter activity interaction Z-score,[3]; [7],-0.0165 ± 0.28
same,promoter activity interaction Z-score,[3]; [8],-0.285 ± 0.42
same,promoter activity interaction Z-score,[3]; [9],-0.285 ± 0.27
same,promoter activity interaction Z-score,[3]; [10],0.285 ± 0.52
same,promoter activity interaction Z-score,[3]; [11],1.42 ± 1.2
same,promoter activity interaction Z-score,[3]; [12],-0.0375 ± 0.68
same,promoter activity interaction Z-score,[3]; [13],0.593 ± 1.6
same,promoter activity interaction Z-score,[3]; [14],0.737 ± 0.14
same,promoter activity interaction Z-score,[3]; [15],-0.645 ± 0.12
same,promoter activity interaction Z-score,[3]; [16],-0.805 ± 0.17
same,promoter activity interaction Z-score,[3]; [17],-1.1 ± 0.16
same,promoter activity interaction Z-score,[3]; [18],-0.828 ± 0.0096
same,promoter activity interaction Z-score,[3]; [19],0.583 ± 0.9
same,promoter activity interaction Z-score,[3]; [20],-1.32 ± 0.2
same,promoter activity interaction Z-score,[3]; [21],-2.04 ± 0.13
same,promoter activity interaction Z-score,[4]; [6],0.474 ± 0.25
same,promoter activity interaction Z-score,[4]; [7],-0.0183 ± 0.11
same,promoter activity interaction Z-score,[4]; [8],-0.0377 ± 0.026
same,promoter activity interaction Z-score,[4]; [9],-0.0441 ± 0.24
same,promoter activity interaction Z-score,[4]; [10],0.394 ± 0.015
same,promoter activity interaction Z-score,[4]; [11],0.0576 ± 0.031
same,promoter activity interaction Z-score,[4]; [12],-0.0399 ± 0.15
same,promoter activity interaction Z-score,[4]; [13],-0.277 ± 0.03
same,promoter activity interaction Z-score,[4]; [14],0.201 ± 0.11
same,promoter activity interaction Z-score,[4]; [15],-0.0617 ± 0.12
same,promoter activity interaction Z-score,[4]; [16],-0.00712 ± 0.2
same,promoter activity interaction Z-score,[4]; [17],-0.3 ± 0.13
same,promoter activity interaction Z-score,[4]; [18],-0.211 ± 0.15
same,promoter activity interaction Z-score,[4]; [19],-0.1512 ± 0.0014
same,promoter activity interaction Z-score,[4]; [20],-0.176 ± 0.19
same,promoter activity interaction Z-score,[4]; [21],-0.581 ± 0.061
same,promoter activity interaction Z-score,[5]; [6],0.393 ± 0.4
same,promoter activity interaction Z-score,[5]; [7],-0.496 ± 0.057
same,promoter activity interaction Z-score,[5]; [8],-0.398 ± 0.89
same,promoter activity interaction Z-score,[5]; [9],0.889 ± 0.7
same,promoter activity interaction Z-score,[5]; [10],0.663 ± 0.58
same,promoter activity interaction Z-score,[5]; [11],0.117 ± 0.58
same,promoter activity interaction Z-score,[5]; [12],-0.413 ± 0.2
same,promoter activity interaction Z-score,[5]; [13],-0.0415 ± 0.32
same,promoter activity interaction Z-score,[5]; [14],-0.164 ± 0.13
same,promoter activity interaction Z-score,[5]; [15],-0.559 ± 0.79
same,promoter activity interaction Z-score,[5]; [16],-0.226 ± 0.6
same,promoter activity interaction Z-score,[5]; [17],-0.165 ± 0.64
same,promoter activity interaction Z-score,[5]; [18],-0.754 ± 0.24
same,promoter activity interaction Z-score,[5]; [19],-0.55 ± 0.46
same,promoter activity interaction Z-score,[5]; [20],-0.192 ± 0.73
same,promoter activity interaction Z-score,[5]; [21],-1 ± 0.74
